# Experimental data taken from PubChem BioAssay (EPA / NIEHS).
# Values joined by “and” are separate entries in the source; they are usually repeats but may differ in a detail not shown here. Equal values may be shown once. Records with an inconclusive call do not appear. Active and inactive are the calls of the source. Rule for the calls: active = hit-call score of the fitted dose curve at least 0.9, where 1 is the maximum; inconclusive = response in the unintended direction; inactive = score below 0.9.
# Assays:
# Caspase-3 (Homo sapiens) = Caspase-3 (Homo sapiens) (UniProt P42574); assay: NVS_ENZ_hCASP3: NovaScreen (NVS) Enzymatic Assay for human Caspase 3 (CASP3) (AID 2283139)
# Sequence of Caspase-3 (Homo sapiens) (P42574 whole entry, looked up): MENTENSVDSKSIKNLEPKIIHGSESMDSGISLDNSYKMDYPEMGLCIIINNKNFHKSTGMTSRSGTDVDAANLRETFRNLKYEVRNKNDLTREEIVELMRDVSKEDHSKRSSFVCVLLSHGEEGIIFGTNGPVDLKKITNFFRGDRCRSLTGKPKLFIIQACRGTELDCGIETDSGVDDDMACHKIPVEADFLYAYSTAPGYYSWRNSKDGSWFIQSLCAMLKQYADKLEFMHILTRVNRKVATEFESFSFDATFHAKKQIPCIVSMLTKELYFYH
# Protocol: (§1) NVS_ENZ_hCASP3 is a biochemical, single-readout assay that uses extracted gene-proteins from E. coli in a cell-free assay. Measurements were taken 1 hour after chemical dosing in a 96-well plate.NVS_ENZ_hCASP3 is one of one assay component(s) measured or calculated from the NVS_ENZ_hCASP3 assay. It is designed to make measurements of enzyme activity, a form of enzyme reporter, as detected with fluorescence intensity signals by Fluorescence technology.Data from the assay component NVS_ENZ_hCASP3 was analyzed into 1 assay endpoint. This assay endpoint, NVS_ENZ_hCASP3, was analyzed in the positive analysis fitting direction relative to DMSO as the negative control and baseline of activity. Using a type of enzyme reporter, loss-of-signal activity can be used to understand changes in the enzymatic activity as they relate to the gene CASP3. Furthermore, this assay endpoint can be referred to as a primary readout, because this assay has produced multiple assay endpoints where this one serves a enzymatic activity function. To generalize the intended target to other relatable targets, this assay endpoint is annotated to the protease intended target family, where the subfamily is cysteine protease.
# Binding assays used specific radioligands (tritiated, iodinated) with non-radioactive competitive displacement ligands in agonist or antagonist protocols (as indicated) and various reference compounds and inhibitors to titrate specific binding to receptors and transporters. Most enzyme assays (CYPs, kinases, phosphatases, proteases, HDACs) used recombinant protein and specific substrates (fluorescence mostly, some colorimetric and radioactive) and inhibitors, followed by a biochemical separation of substrate and product. All assays for the biochemical HTS were initially run in duplicate at a single concentration (10 uM for CYP450 assays and 25 uM for all others). Assay-chemical combinations meeting a pre-defined threshold (e.g., 30% inhibition and other criteria defined below) were then run in singleton concentration-response format with maximum concentration of 20 uM for CYPs and 50 uM for all others. Each assay was run with positive and negative controls, and concurrent controls on every plate. The follow-up (secondary) screen tested active chemical-pairs in concentration series, as well as a few additional assays not tested in the primary screen, some selected negative inactives, and several cases re-run in the concentration series for confirmatory purposes.
# [1] = molecular target: human Beta-secretase (BACE), BACE1 (gene 23621) (UniProt P56817); assay: NVS_ENZ_hBACE: NovaScreen (NVS) Enzymatic Assay for human Beta-secretase (BACE) (AID 2283140);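 note: hits are inhibitors that reduce fluorescent substrate signal versus DMSO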
# Sequence of human Beta-secretase (BACE), BACE1 (gene 23621) (P56817 whole entry, looked up): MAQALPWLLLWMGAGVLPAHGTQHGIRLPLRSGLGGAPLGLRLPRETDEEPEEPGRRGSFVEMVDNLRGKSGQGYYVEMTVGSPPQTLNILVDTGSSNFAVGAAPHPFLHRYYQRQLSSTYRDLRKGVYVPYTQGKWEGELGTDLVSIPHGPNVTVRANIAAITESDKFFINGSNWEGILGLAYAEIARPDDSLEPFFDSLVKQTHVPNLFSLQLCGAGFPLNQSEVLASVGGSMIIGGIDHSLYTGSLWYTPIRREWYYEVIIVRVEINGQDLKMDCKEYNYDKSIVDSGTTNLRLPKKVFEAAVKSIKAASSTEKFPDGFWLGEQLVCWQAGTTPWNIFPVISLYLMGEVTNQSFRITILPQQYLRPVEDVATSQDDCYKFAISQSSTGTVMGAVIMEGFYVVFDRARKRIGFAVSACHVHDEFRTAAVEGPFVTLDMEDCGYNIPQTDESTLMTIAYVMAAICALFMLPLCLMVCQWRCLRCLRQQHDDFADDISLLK
# Procedure, shortened: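 Enzyme from SF9 cells was incubated 1 hour with compound and fluorogenic substrate, activity read by fluorescence. Single-concentration duplicates at 25 uM preceded concentration-response follow-up; fitting relative to DMSO baseline.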
# [2] = molecular target: human AKT serine/threonine Kinase 1 (AKT1), AKT1 (gene 207) (UniProt P31749); assay: NVS_ENZ_hAKT1: NovaScreen (NVS) Enzymatic Assay for human AKT serine/threonine Kinase 1 (AKT1) (AID 2283138)
# Sequence of human AKT serine/threonine Kinase 1 (AKT1), AKT1 (gene 207) (P31749 whole entry, looked up): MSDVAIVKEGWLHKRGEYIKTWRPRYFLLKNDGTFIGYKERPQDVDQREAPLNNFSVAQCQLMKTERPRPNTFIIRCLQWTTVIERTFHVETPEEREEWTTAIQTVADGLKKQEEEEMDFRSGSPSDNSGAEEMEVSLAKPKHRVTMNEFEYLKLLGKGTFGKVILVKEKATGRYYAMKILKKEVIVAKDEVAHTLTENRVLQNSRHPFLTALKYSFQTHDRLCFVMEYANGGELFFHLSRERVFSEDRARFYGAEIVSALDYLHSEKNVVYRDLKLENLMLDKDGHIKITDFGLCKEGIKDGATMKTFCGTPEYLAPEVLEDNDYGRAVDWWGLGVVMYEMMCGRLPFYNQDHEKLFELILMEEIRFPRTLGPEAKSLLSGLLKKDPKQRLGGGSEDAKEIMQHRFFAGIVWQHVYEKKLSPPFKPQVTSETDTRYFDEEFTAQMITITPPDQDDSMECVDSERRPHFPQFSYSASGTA
# Procedure, shortened: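 Screening first at 25 uM (duplicate), with threshold-passing chemicals re-tested in concentration series to a 50 uM maximum. Kinase activity read by fluorescence with mobility-shift separation of substrate and product, 1 h after dosing, DMSO baseline.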
# [3] = molecular target: human AKT serine/threonine Kinase 2 (AKT2), AKT2 (gene 208) (UniProt P31751); assay: NVS_ENZ_hAKT2: NovaScreen (NVS) Enzymatic Assay for human AKT serine/threonine Kinase 2 (AKT2) (AID 2283141)
# Sequence of human AKT serine/threonine Kinase 2 (AKT2), AKT2 (gene 208) (P31751 whole entry, looked up): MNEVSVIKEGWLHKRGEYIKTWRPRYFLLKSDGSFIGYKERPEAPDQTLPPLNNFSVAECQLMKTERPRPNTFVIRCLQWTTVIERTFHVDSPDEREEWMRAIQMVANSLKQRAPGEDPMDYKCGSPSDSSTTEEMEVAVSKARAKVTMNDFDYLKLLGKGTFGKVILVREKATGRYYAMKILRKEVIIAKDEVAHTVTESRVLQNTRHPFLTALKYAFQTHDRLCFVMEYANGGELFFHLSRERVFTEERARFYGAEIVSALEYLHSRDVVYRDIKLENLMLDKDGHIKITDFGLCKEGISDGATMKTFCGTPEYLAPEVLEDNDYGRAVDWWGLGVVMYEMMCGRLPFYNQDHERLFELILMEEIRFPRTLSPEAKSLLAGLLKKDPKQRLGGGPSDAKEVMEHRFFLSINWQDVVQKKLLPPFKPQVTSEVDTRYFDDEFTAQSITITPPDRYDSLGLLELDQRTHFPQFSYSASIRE
# Procedure, shortened: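 Cell-free fluorescence/electrophoretic mobility shift readout of recombinant human AKT2 activity, 1 h after chemical dosing. Duplicate primary screen at 25 uM, then singleton concentration-response up to 50 uM; loss of signal versus DMSO baseline.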
# [4] = molecular target: human Caspase 2 (CASP2), CASP2 (gene 835) (UniProt P42575); assay: NVS_ENZ_hCASP2: NovaScreen (NVS) Enzymatic Assay for human Caspase 2 (CASP2) (AID 2283135)
# Sequence of human Caspase 2 (CASP2), CASP2 (gene 835) (P42575 whole entry, looked up): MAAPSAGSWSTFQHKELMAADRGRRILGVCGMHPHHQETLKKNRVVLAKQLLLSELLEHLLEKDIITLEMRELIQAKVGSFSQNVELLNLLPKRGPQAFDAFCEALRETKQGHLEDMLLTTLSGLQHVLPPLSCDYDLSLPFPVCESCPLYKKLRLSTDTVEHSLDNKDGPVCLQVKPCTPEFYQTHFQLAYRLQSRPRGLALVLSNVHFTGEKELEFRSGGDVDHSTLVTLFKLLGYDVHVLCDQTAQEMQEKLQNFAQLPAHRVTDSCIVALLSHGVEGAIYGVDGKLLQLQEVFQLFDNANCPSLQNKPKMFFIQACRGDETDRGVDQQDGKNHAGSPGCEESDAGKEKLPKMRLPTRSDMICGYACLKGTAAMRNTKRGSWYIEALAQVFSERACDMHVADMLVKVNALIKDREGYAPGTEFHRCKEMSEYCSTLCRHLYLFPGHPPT
# Protocol: as §1, with “NVS_ENZ_hCASP2” for “NVS_ENZ_hCASP3”, “plate.NVS_ENZ_hCASP2” for “plate.NVS_ENZ_hCASP3”, “NVS_ENZ_hCASP2,” for “NVS_ENZ_hCASP3,”, “CASP2.” for “CASP3.”
# Binding assays used specific radioligands (tritiated, iodinated) with non-radioactive competitive displacement ligands in agonist or antagonist protocols (as indicated) and various reference compounds and inhibitors to titrate specific binding to receptors and transporters. Most enzyme assays (CYPs, kinases, phosphatases, proteases, HDACs) used recombinant protein and specific substrates (fluorescence mostly, some colorimetric and radioactive) and inhibitors, followed by a biochemical separation of substrate and product. All assays for the biochemical HTS were initially run in duplicate at a single concentration (10 uM for CYP450 assays and 25 uM for all others). […]
# [5] = molecular target: human Acid Phosphatase 1 (ACP1), ACP1 (gene 52) (UniProt P24666); assay: NVS_ENZ_hACP1: NovaScreen (NVS) Enzymatic Assay for human Acid Phosphatase 1 (ACP1) (AID 2283136)
# Sequence of human Acid Phosphatase 1 (ACP1), ACP1 (gene 52) (P24666 whole entry, looked up): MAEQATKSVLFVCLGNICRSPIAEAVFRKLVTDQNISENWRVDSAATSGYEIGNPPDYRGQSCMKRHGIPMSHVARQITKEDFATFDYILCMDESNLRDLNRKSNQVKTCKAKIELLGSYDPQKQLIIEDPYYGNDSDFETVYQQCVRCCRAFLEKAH
# Procedure, shortened: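 Cell-free fluorescence read-out of phosphatase activity, substrate and product separated by mobility shift, taken 1.5 h after compound addition; protein produced in Sf9. Single 25 uM duplicate screen, followed by concentration series for actives, scored as signal loss relative to DMSO.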
# [6] = molecular target: human Caspase 5 (CASP5), CASP5 (gene 838) (UniProt P51878); assay: NVS_ENZ_hCASP5: NovaScreen (NVS) Enzymatic Assay for human Caspase 5 (CASP5) (AID 2283137)
# Sequence of human Caspase 5 (CASP5), CASP5 (gene 838) (P51878 whole entry, looked up): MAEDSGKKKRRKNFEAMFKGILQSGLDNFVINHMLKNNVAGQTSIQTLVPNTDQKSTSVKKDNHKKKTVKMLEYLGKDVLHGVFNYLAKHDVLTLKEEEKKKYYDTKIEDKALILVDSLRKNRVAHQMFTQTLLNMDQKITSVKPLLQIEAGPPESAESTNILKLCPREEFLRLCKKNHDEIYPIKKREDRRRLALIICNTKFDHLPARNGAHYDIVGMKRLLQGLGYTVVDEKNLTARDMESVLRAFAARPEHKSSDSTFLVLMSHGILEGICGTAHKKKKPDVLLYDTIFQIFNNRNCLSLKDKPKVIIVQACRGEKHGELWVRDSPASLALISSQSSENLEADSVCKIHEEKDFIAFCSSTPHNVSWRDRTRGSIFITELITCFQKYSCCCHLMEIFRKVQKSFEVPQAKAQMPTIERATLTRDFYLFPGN
# Procedure, shortened: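 Loss of fluorescent signal versus DMSO scored for E. coli-derived human CASP5 cleaving a fluorescent substrate, 2 h post-dosing; compounds first tested at 25 uM in duplicate, hits rerun in concentration series with 50 uM top concentration.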
# [7] = molecular target: human Aurora Kinase A - serine/threonine-protein Kinase 6 (AurA), AURKA (gene 6790) (UniProt O14965); assay: NVS_ENZ_hAurA: NovaScreen (NVS) Enzymatic Assay for human Aurora Kinase A - serine/threonine-protein Kinase 6 (AurA) (AID 2283142)
# Sequence of human Aurora Kinase A - serine/threonine-protein Kinase 6 (AurA), AURKA (gene 6790) (O14965 whole entry, looked up): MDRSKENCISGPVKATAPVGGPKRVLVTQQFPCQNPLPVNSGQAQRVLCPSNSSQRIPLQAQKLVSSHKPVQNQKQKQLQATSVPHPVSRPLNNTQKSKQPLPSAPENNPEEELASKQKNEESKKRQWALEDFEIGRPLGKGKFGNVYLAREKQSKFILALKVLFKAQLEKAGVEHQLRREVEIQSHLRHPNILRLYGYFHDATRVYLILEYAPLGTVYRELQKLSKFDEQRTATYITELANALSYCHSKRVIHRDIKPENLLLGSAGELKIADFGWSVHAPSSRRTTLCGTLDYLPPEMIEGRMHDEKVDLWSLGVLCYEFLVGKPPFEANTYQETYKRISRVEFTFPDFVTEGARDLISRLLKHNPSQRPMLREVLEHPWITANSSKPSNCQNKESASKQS
# Procedure, shortened: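 Recombinant human AurA activity read by fluorescence after mobility-shift separation of product from substrate; 1 hour incubation. Chemicals first run in duplicate at 25 uM, then concentration series to 50 uM if over threshold; fitted relative to DMSO.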
# [8] = molecular target: human Caspase 4 (CASP4), CASP4 (gene 837) (UniProt P49662); assay: NVS_ENZ_hCASP4: NovaScreen (NVS) Enzymatic Assay for human Caspase 4 (CASP4) (AID 2283143)
# Sequence of human Caspase 4 (CASP4), CASP4 (gene 837) (P49662 whole entry, looked up): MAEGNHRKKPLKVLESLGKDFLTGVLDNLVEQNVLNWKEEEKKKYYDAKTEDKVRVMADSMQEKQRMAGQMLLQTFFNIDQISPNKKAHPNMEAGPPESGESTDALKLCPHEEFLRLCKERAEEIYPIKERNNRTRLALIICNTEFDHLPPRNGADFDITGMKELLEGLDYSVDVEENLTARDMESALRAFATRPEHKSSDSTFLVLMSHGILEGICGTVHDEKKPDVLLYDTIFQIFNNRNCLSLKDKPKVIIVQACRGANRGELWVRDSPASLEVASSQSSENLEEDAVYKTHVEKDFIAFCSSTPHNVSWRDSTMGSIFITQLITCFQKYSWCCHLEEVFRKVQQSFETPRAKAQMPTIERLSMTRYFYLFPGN
# Procedure, shortened: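 Compounds were first tested in duplicate at 25 uM, and hits were titrated singly to a 50 uM maximum. Recombinant protease from E. coli was read by fluorescence 2 h post-dose, and activity loss was fitted against the DMSO baseline.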
# [9] = molecular target: human Caspase 10 (CASP10), CASP10 (gene 843) (UniProt Q92851); assay: NVS_ENZ_hCASP10: NovaScreen (NVS) Enzymatic Assay for human Caspase 10 (CASP10) (AID 2283133)
# Sequence of human Caspase 10 (CASP10), CASP10 (gene 843) (Q92851 whole entry, looked up): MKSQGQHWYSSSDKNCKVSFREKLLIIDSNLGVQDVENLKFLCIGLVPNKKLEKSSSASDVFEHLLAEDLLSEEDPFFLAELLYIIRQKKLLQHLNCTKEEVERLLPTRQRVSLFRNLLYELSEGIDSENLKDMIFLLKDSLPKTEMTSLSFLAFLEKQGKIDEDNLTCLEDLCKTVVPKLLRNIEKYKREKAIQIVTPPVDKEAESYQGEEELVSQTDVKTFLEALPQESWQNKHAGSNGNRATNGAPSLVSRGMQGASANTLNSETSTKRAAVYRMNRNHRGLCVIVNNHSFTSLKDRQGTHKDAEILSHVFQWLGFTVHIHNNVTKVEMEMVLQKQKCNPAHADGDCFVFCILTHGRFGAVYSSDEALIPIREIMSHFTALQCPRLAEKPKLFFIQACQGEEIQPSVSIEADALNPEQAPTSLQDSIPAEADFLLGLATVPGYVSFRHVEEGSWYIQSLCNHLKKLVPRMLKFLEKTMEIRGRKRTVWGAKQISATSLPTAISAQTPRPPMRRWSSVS
# Protocol: as §1, with “NVS_ENZ_hCASP10” for “NVS_ENZ_hCASP3”, “plate.NVS_ENZ_hCASP10” for “plate.NVS_ENZ_hCASP3”, “NVS_ENZ_hCASP10,” for “NVS_ENZ_hCASP3,”, “CASP10.” for “CASP3.”, “protease. […]” for “protease.”
compound,measurement,setting,value
CCOP(=S)(OCC)SCCSCC,outcome,Caspase-3 (Homo sapiens),inactive
C#CCC1=C(C)C(OC(=O)C2C(C=C(C)C)C2(C)C)CC1=O (stereo unspecified),outcome,[1],inactive
CCCCOC(=O)c1ccccc1C(=O)O,outcome,[2],inactive
same,outcome,[1],inactive
Nc1c(Cl)cc([N+](=O)[O-])cc1Cl,outcome,[2],inactive
same,outcome,[3],inactive
CCC(CC)Nc1c([N+](=O)[O-])cc(C)c(C)c1[N+](=O)[O-],outcome,[1],inactive
COc1ccc(C(=CC(=O)N2CCOCC2)c2ccc(Cl)cc2)cc1OC,outcome,Caspase-3 (Homo sapiens),inactive
S=C1NCCN1,outcome,[4],inactive
same,outcome,[5],inactive
same,outcome,[6],inactive
same,outcome,[2],inactive
same,outcome,[1],inactive
same,outcome,[7],inactive
same,outcome,[8],inactive
CC(C)[C@H](C(=O)O[C@H](C#N)c1cccc(Oc2ccccc2)c1)c1ccc(Cl)cc1,AC50,[1],1.19 µM (active)
same,outcome,[7],inactive
CCCCSP(=O)(SCCCC)SCCCC,outcome,[1],inactive
COP(=O)(NC(C)=O)SC (stereo unspecified),outcome,Caspase-3 (Homo sapiens),inactive
Cc1ccn2nc(S(=O)(=O)Nc3c(F)cccc3F)nc2n1,outcome,[6],inactive
CON=C(C(=O)OC)c1ccccc1CON=C(C)c1cccc(C(F)(F)F)c1,outcome,[1],inactive
O=C(O)c1cc(Oc2ccc(C(F)(F)F)cc2Cl)ccc1[N+](=O)[O-],outcome,[9],inactive
same,outcome,[3],inactive
CCc1cccc(CC)c1N(COC)C(=O)CCl,outcome,[9],inactive
CC(COc1ccc(Oc2ccccc2)cc1)Oc1ccccn1 (stereo unspecified),AC50,[1],37.2 µM (active)
CSc1nc(NC(C)C)nc(NC(C)C)n1,outcome,[3],inactive
CSc1nnc(C(C)(C)C)c(=O)n1N,outcome,[3],inactive
CC[C@H](C)[C@H]1O[C@]2(C=C[C@@H]1C)C[C@@H]1C[C@@H](C/C=C(\C)[C@@H](O[C@H]3C[C@H](OC)[C@@H](O[C@H]4C[C@H](OC)[C@@H](NC)[C@H](C)O4)[C@H](C)O3)[C@@H](C)/C=C/C=C3\CO[C@@H]4[C@H](O)C(C)=C[C@@H](C(=O)O1)[C@]34O)O2,outcome,[6],inactive
same,outcome,Caspase-3 (Homo sapiens),inactive
same,AC50,[1],9.68 µM (active)
O=c1ccc(=O)[nH][nH]1,outcome,[4],inactive
CC(C)=CC1C(C(=O)OCN2C(=O)C3=C(CCCC3)C2=O)C1(C)C (stereo unspecified),AC50,Caspase-3 (Homo sapiens),18.1 µM (active)
same,AC50,[1],25 µM (active)
CN(C)[C@@H]1C(=O)C(C(N)=O)=C(O)[C@@]2(O)C(=O)C3=C(O)c4c(O)cccc4[C@@](C)(O)[C@H]3[C@H](O)[C@@H]12,AC50,[4],10.8 µM (active)
same,AC50,[5],23.1 µM (active)
same,AC50,[6],5.15 µM (active) and 683 nM (active)
same,AC50,[1],12.6 µM (active) and 7.9 µM (active)
same,AC50,[7],29.4 µM (active)
same,AC50,[8],11.9 µM (active)
CCC(=O)Nc1ccc(Cl)c(Cl)c1,outcome,[8],inactive
CCOP(=O)(SC(C)CC)N1CCSC1=O (stereo unspecified),outcome,[2],inactive
